Measured values published in PubChem BioAssay AID1963316 (National Center for Advancing Translational Sciences (NCATS), 2024).
Inconclusive results are not listed. Values without a mark were called inactive. The call rests on the fitted dose curve.

molecular target: Tyrosine-protein kinase ABL1 (Homo sapiens) (UniProt P00519); test: ABL1 kinase (ABL1-N-HiBiT) SDR gain of signal screen - plus ATP; details: purified ABL1-N-HiBiT enzyme, HiBiT luminescence with 50 uM ATP, 30 min; series mostly up to 57.5 µM; signal gain, positive = increase: at the top concentration
Sequence (P00519 whole entry, looked up): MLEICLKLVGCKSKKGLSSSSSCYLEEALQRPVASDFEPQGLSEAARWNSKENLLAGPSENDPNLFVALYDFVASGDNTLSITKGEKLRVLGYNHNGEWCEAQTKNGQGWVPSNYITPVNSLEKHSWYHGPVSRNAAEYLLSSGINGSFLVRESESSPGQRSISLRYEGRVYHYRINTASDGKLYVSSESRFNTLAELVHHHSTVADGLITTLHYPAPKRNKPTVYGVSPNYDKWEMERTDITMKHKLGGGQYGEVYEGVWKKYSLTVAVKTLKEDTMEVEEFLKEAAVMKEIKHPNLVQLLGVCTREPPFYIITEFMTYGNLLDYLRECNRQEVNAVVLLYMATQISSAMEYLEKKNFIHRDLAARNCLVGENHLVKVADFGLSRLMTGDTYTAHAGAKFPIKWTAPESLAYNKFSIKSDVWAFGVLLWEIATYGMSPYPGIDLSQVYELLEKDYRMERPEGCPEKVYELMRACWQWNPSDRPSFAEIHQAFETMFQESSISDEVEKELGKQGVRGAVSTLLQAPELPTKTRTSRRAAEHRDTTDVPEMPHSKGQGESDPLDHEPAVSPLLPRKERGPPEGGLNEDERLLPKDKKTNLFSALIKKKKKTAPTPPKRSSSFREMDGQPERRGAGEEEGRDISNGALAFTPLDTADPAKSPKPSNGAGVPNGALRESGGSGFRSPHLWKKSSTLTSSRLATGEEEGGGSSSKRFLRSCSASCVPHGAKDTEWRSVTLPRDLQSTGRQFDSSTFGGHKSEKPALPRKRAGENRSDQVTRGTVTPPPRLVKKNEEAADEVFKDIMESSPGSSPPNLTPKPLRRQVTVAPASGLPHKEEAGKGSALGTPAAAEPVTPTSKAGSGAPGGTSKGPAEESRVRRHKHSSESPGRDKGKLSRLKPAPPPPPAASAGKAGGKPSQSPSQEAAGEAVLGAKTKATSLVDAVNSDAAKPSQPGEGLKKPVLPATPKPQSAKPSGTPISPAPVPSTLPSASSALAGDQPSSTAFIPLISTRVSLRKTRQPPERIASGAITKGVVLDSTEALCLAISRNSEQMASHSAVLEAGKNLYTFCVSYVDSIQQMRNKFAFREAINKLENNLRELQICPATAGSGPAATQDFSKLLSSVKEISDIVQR
From the text: National Center for Advancing Translational Sciences (NCATS),
National Institute of Health (NIH), Maryland
Discovery and optimization of novel protein-binding ligands underlies many of the methods and applications of biology, drug discovery, clinical diagnostics, and environmental toxicology. Assays for detecting the interaction of, for example, a molecule with a macromolecular target also referred to here as the target of interest (TOI) is dependent on a compatible output technology. Depending on the nature and knowledge surrounding the TOI, whether a receptor, enzyme, regulatory subunit or scaffold, or a sequence-defined nucleic acid folded into a complex tertiary structure, assay strategies can vary widely.
Here we exploit ligand-biased changes in the structural dynamics of the target protein to control reporter alpha complementation allowing a non-competitive, non-functional, non-separation measure of ligand-target interaction.
Secondly, we show the specificity and sensitivity of the SDR for the Abelson tyrosine kinase (ABL1) compared to the serine/threonine protein kinase A, using an enriched chemical library of 128 compounds selected, in part, for activity annotated with ABL1 kinase activity using the Pharos database (3).
(1) A. S. Dixon et al., NanoLuc Complementation Reporter Optimized for Accurate Measurement of Protein Interactions in Cells. ACS Chem Biol 11, 400-408 (2016).
Chemistry & Biology, 19, 1060 - 1072 (2012).
(3) K. J. Kelleher et al., Pharos 2023: an integrated resource for the understudied human proteome. Nucleic Acids Res 51, D1405-D1416 (2023).
PROTOCOL TABLE (as described by Inglese J, Shamu CE and Guy RK. 2007)
SEQUENCE No. (e.g., 1, 2, 3, etc.); […] (e.g., C. elegans, Compounds, Incubation, Read, etc.); VALUE and DESCRIPTION.
1. Reagent. Dispense 4 uL ABL1-N-HiBiT enzyme per well at a final enzyme concentration of 10 nM in buffer with 50 uM ATP (SDR assay) into columns 2-48 of four replicate Greiner 1536-well white, solid bottom high base, medium plates per assay. Dispense respective buffer without enzyme at 4 uL/well in column 1 of assay plates using BioRaptr 2.
2. Compounds. Library compounds added at 23 nL/well by pin transfer. DMSO neutral control and imatinib positive control added at 25 nL/well, transfer by Mosquito dispenser.
3. Incubation. Incubate enzyme and compounds at room temperature for 30 min, protected from light.
4. Reagent. (SDR assay) Add 3 uL/well of Nano-Glo HiBiT reagent (Promega) to assay plates with ATP.
5. Incubation. (SDR assay) Incubate enzyme solution and HiBiT reagent at room temperature for 10 min, protect from light.
6. Detector. (SDR assay) Luminescence measured using CCD-based camera (ViewLux) with settings as follows: Exposure, 1 sec; Gain, High; Speed, Slow; Binning, 2X.
Inglese J, Shamu CE and Guy RK, Reporting data from high throughput screening of small molecule libraries, Nature Chemical Biology, 2007, 3(8): 438-441. doi.org/10.1038/nchembio0807-438.

SMILES	signal gain, positive = increase [%]
CCNC(=O)C[C@@H]1N=C(c2ccc(Cl)cc2)c2cc(OC)ccc2-n2c(C)nnc21	-4.29
O=[N+]([O-])O[C@H]1CO[C@H]2[C@@H]1OC[C@H]2O[N+](=O)[O-]	2.28
N#Cc1cn([C@@H]2O[C@H](CO)[C@H](O)[C@@H]2O)c2ncnc(N)c12	16.4
O=C(NCCCNc1nc(Nc2ccc(N3CCOCC3)cc2)ncc1C1CC1)C1CCC1	8.48
C/C(O)=C(\C#N)C(=O)Nc1cc(Br)ccc1Br	-66.9
Cc1[nH]nc2ccc(-c3cncc(OC[C@@H](N)Cc4c[nH]c5ccccc45)c3)cc12	-0.858
